TMEM16A inh: mouse TMEM16A channel inhibition, primary screen; normalized B-score (activity score, 25-100; higher = stronger inhibition) at 10 µM; actives 1.2% (n = 310,000); Q8BHY3; HEK293 TMEM16A/YFP iodide influx fluorescence, ionomycin; AID 588511;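 active = ratio plate-corrected score three or more library SD toward inhibition, starting fluorescence score within five deviations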;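 note: score derived from kinetic fluorescence span divided by baseline fluorescence per well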
Kir21 inh: blocks the mouse Kir2.1 inward-rectifier potassium channel | P35561 | HEK293-Kir2.1, FluxOR thallium flux fluorescence; stronger effect = lower value | B-score at 10 µM | actives 0.85% (n = 310,000);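 active = fluorescence ratio B-score at or below minus 3 SD of library scores, with starting-brightness B-score within 2 SD, cut at about -4.2 in these data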;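 note: channel flux triggered by added potassium and thallium sulfate stimulus; B-score of peak minus minimum fluorescence over baseline after thallium stimulus; more negative B-score means stronger Kir2.1 block with less thallium influx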
Target sequence (P35561 whole entry, looked up): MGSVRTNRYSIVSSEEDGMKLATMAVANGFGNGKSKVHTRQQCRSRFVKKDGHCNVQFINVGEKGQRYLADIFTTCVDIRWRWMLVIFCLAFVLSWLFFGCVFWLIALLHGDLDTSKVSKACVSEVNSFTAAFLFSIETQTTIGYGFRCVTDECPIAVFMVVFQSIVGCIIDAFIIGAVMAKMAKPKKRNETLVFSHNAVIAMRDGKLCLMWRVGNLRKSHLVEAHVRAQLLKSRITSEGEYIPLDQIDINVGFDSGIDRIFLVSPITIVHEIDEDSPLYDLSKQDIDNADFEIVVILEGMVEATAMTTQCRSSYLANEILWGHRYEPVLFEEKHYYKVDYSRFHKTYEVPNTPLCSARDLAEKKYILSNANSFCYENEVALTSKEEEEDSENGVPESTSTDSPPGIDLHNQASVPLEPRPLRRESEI
CHT block: human CHT choline transport inhibition; CHT-expressing cells, membrane potential dye, choline response; stronger effect = lower value; AID 488975; actives 0.86% (n = 310,000); Q9GZV3; B-score at 10 µM;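 active = B-score over 3 SD under the library average, and starting fluorescence ratio not unusually high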;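 note: choline stimulus applied at its EC90 after an EC20 pre-addition; B-score computed on integrated fluorescence ratio after choline addition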
GPR7 antagonist: human neuropeptides B/W receptor 1 antagonism | actives 1.1% (n = 290,000) | AID 1861 | inhibition, % at 4.4 µM | GPR7-expressing cells, fluorescence antagonist assay | P48145; in the data active = inhibition above about 16%, passing the limit was not always enough;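 note: cells stimulated with the agonist NPW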
Target sequence (P48145 whole entry, looked up): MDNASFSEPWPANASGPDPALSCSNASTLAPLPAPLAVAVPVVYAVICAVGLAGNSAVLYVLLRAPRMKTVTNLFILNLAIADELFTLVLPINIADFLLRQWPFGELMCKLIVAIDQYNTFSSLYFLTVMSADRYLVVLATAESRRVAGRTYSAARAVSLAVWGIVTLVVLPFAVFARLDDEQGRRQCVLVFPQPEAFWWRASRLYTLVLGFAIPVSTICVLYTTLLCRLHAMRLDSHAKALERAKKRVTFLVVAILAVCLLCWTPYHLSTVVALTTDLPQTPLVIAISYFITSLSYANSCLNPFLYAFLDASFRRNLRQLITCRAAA
ANO1 activ: activates or potentiates the mouse TMEM16A chloride channel | Q8BHY3 | actives 0.3% (n = 340,000) | B-score at 10 µM | AID 623877 | HEK293 TMEM16A/YFP-H148Q/I152L, iodide quench fluorescence; stronger effect = lower value;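 active = fluorescence-ratio B-score plate-corrected deviation score at least 3 library SD below zero, with starting fluorescence score within 5 deviations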;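 note: channel opened by trigger with iodide after compound preincubation; score built on the fluorescence ratio of max minus min over baseline; more negative score means more quench and so TMEM16A activation or potentiation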
CHT allo act: allosteric activators of human choline transporter CHT; actives 0.49% (n = 310,000); AID 488977; Q9GZV3; CHT-expressing cells, membrane potential dye, choline EC20; stronger effect = higher value; LV-AA mutant CHT in HEK293 cells; B-score at 10 µM;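 active = initial fluorescence not abnormally high and integrated response B-score, plate-corrected, over 3 SD above library mean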
TMEM16A reconf: TMEM16A (mouse) chloride channel inhibition, re-confirmation; inhibition, % at 10 µM; actives 39% (n = 2,300); HEK293 TMEM16A/YFP-H148Q, iodide quench fluorescence; ionomycin added to raise cell calcium; shares compounds with TMEM16A inh;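 active = mean duplicate percent inhibition, scaled so buffer wells are 0 and the reference blocker 100, over three buffer SD above buffer mean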
TMEM16A Ca cntr: counter-screen for TMEM16A inhibitors: effect on calcium mobilization; TMEM16A/YFP HEK293, Fluo4 calcium mobilization; shares compounds with TMEM16A inh; actives 2% (n = 2,300); calcium response (% of ionomycin), % at 10 µM; AID 652231;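 active = duplicate-averaged calcium signal over 20% of the ionomycin maximum, relative to buffer baseline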;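 note: each well's signal is peak minus trough fluorescence divided by its pre-addition baseline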
YFP-HEK293 quench: acts in parental YFP-HEK293 cells lacking TMEM16A, counter-screen; shares compounds with TMEM16A inh; AID 652233; YFP ratio F(max-min)/F0 at 10 µM; iodide YFP quench, ionomycin; 2,300 tested, under 10 active;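 active = yellow fluorescent protein signal ratio exceeding the buffer control mean by over 5 SD of those controls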;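 note: ratio is mean of duplicate wells from kinetic YFP trace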
ClC-1 inh: rat ClC-1 inhibition, TMEM16A specificity screen | shares compounds with TMEM16A inh | CHO ClC-1-YFP, iodide influx fluorescence quench; iodide control reads 0, buffer control 100 | ratio percent, % at 10 µM | 2,300 tested, under 10 active;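 active = duplicate-mean ratio percent above the mean of iodide-only control wells, which defines zero, plus 5 of their SD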;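 note: higher percent means stronger block of ClC-1 iodide influx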
Large screens that a line does not name were inactive (follow-up assays come after a bar, where shown). In the library only some 3.7% were active in any assay of this set; here they are far more common.

O=C(COc1c(Cl)cccc1Cl)Nc1ccccc1N1CCCC1	TMEM16A inh 25 | TMEM16A reconf inactive | TMEM16A Ca cntr inactive | YFP-HEK293 quench inactive | ClC-1 inh inactive
Oc1[nH]c2ccccc2c1N=Nc1ccccc1	none | TMEM16A reconf inactive | TMEM16A Ca cntr inactive | YFP-HEK293 quench inactive | ClC-1 inh inactive
O=C(COc1ccc(F)cc1)c1ccc2c(c1)CCCC2	TMEM16A inh 100 | TMEM16A reconf inactive | TMEM16A Ca cntr inactive | YFP-HEK293 quench inactive | ClC-1 inh inactive
Cc1ccc(-n2nc3c(=O)n(C(C)C(=O)NCCC4=CCCCC4)nc(C)c3c2C)cc1 (stereo unspecified)	TMEM16A inh 25 | TMEM16A reconf inactive | TMEM16A Ca cntr inactive | YFP-HEK293 quench inactive | ClC-1 inh inactive
Cc1cc(C)cc(NC(=O)COC(=O)COc2ccc(N(C)S(=O)(=O)c3cccs3)cc2)c1	none (no result: TMEM16A inh, Kir21 inh, CHT block, GPR7 antagonist, CHT allo act)
N#Cc1nc(Cc2cccc3ccccc23)oc1NCc1ccc(F)cc1	TMEM16A inh 100 | TMEM16A reconf inactive | TMEM16A Ca cntr inactive | YFP-HEK293 quench inactive | ClC-1 inh inactive
Cc1cc(C(=O)Nc2ccc(Cl)c(S(=O)(=O)N3CCOCC3)c2)c2ccccc2n1	none (no result: TMEM16A inh, Kir21 inh, CHT block, GPR7 antagonist, CHT allo act)
Clc1c(-c2nnc3n2CCC3)sc2ccccc12	none
S=C(NCCSCc1ccc(Cl)cc1Cl)Nc1ccccc1	TMEM16A inh 100 | TMEM16A reconf 23.0% | TMEM16A Ca cntr inactive | YFP-HEK293 quench inactive | ClC-1 inh inactive
CCOC(=O)c1c(NC(=O)c2nn(CC)cc2Br)c(C#N)nn1-c1ccccc1	TMEM16A inh 100 | TMEM16A reconf inactive | TMEM16A Ca cntr inactive | YFP-HEK293 quench inactive | ClC-1 inh inactive
Cc1ccc(C(=O)N/C(=C/c2ccccc2)C(=O)NCC2CCCO2)cc1 (stereo unspecified)	none
COc1ccc2c(c1)CCc1c(C(=O)NC3CCCCC3)noc1-2	TMEM16A inh 100 | TMEM16A reconf inactive | TMEM16A Ca cntr inactive | YFP-HEK293 quench inactive | ClC-1 inh inactive
COc1ccc(Cl)cc1NC(=O)CN(C)C1CCS(=O)(=O)C1 (stereo unspecified)	none (no result: TMEM16A inh, Kir21 inh, CHT block, GPR7 antagonist, CHT allo act)
O=C(Nc1ccc(F)cc1)c1ccc(CSc2ccccc2)o1	none
Cn1cc(C(=O)C(=O)NC2CCCCC2)c2ccccc21	none
CCCC1CC(C)(c2csc(Nc3ccc(OCC)cc3)n2)OC1=O (stereo unspecified)	TMEM16A inh 100 | TMEM16A reconf 31.0% | TMEM16A Ca cntr inactive | YFP-HEK293 quench inactive | ClC-1 inh inactive
Cn1c(NCc2c(O)ccc3ccccc23)nc2ccccc21	none
O=C(CCC1COc2ccccc2O1)NCc1ccccc1 (stereo unspecified)	TMEM16A inh 100 | TMEM16A reconf inactive | TMEM16A Ca cntr inactive | YFP-HEK293 quench inactive | ClC-1 inh inactive
O=C(CSc1nnc(NC(=O)c2ccc(F)cc2F)s1)NC1CC1	none
CC1CN(S(=O)(=O)c2ccc(Cl)c(S(=O)(=O)N3CC(C)OC(C)C3)c2)CC(C)O1 (stereo unspecified)	TMEM16A inh 100 | TMEM16A reconf inactive | TMEM16A Ca cntr inactive | YFP-HEK293 quench inactive | ClC-1 inh inactive
COc1cccc(N2CC(C)Cn3c2nc2c3c(=O)[nH]c(=O)n2C)c1 (stereo unspecified)	none
CC(=O)c1cccc(NC(=O)C(C)OC(=O)Cc2c[nH]c3ccccc23)c1 (stereo unspecified)	none (no result: GPR7 antagonist)
Cc1ccc(C)c(C(=O)OCC(=O)Nc2cccc(S(=O)(=O)N3CCCCC3)c2)c1	none (no result: TMEM16A inh, Kir21 inh, CHT block, GPR7 antagonist, CHT allo act)
CCN(CC)S(=O)(=O)c1ccc(Cl)c(NC(=O)COC(=O)c2ccc(O)cc2)c1	TMEM16A inh 25 | TMEM16A reconf 45.0% | TMEM16A Ca cntr inactive | YFP-HEK293 quench inactive | ClC-1 inh inactive
Fc1ccc2nc(Nc3nc4c(F)cccc4s3)sc2c1	TMEM16A inh 25 | TMEM16A reconf 25.0% | TMEM16A Ca cntr inactive | YFP-HEK293 quench inactive | ClC-1 inh inactive
CC1CC(C)CN(c2nc3c(c(=O)[nH]c(=O)n3C)n2CCCSc2nc3ccccc3s2)C1 (stereo unspecified)	none (no result: TMEM16A inh, Kir21 inh, CHT block, CHT allo act)
CC(=O)c1ccc(C(=O)N2CCC(CO)(Cc3cccc(C(F)(F)F)c3)CC2)cc1	TMEM16A inh 100 | TMEM16A reconf inactive | TMEM16A Ca cntr inactive | YFP-HEK293 quench inactive | ClC-1 inh inactive
CN(C(=O)OC(C)(C)C)c1ccc(-c2nc3ccccc3s2)cc1	TMEM16A inh 25 (no result: GPR7 antagonist) | TMEM16A reconf 24.5% | TMEM16A Ca cntr inactive | YFP-HEK293 quench inactive | ClC-1 inh inactive
COc1ccc(OC)c(CCNC(=O)Cn2nc(C)c3c(C)n(-c4ccc(C)cc4)nc3c2=O)c1	none
CC(NC(=O)c1cccs1)c1n[nH]c(=S)n1C (stereo unspecified)	none
COc1ccc(-c2csc(Nc3cc(C)ccn3)n2)cc1OC	TMEM16A inh 25 | TMEM16A reconf 24% | TMEM16A Ca cntr inactive | YFP-HEK293 quench inactive | ClC-1 inh inactive
CCc1c(-c2ccccc2)nc2sc3c(c2c1N)CCCC3	none
Oc1ccc(N2CCN(c3ccnc4cc(Cl)ccc34)CC2)cc1	none
CC12Cc3ccc4ccccc4c3C=C1C[N+](C)(C)C2 (stereo unspecified)	none
COc1ccc(CN2CCC(C(=O)Nc3ccc(Oc4ccccc4)nc3)CC2)cc1F	TMEM16A inh 25 | TMEM16A reconf inactive | TMEM16A Ca cntr inactive | YFP-HEK293 quench inactive | ClC-1 inh inactive
Cc1ccc(C(=O)CC(=O)COc2ccc(Cl)cc2C)cc1	none
NC(=O)CSc1nnc(Cn2c(=O)sc3ccccc32)n1-c1cccc(Cl)c1	TMEM16A inh 25 | TMEM16A reconf inactive | TMEM16A Ca cntr inactive | YFP-HEK293 quench inactive | ClC-1 inh inactive
CCc1nn(CCCC(=O)N2CCN(c3cccc(C)c3C)CC2)c(=O)c2cc3occc3n12	none
Cc1ccc(C(=O)NC(=S)NNC(=O)COc2ccccc2C)cc1	TMEM16A inh 25 | TMEM16A reconf 20% | TMEM16A Ca cntr inactive | YFP-HEK293 quench inactive | ClC-1 inh inactive
CC(C(=O)NC1CCCc2ccccc21)N1CCN(Cc2ccc3c(c2)OCO3)CC1 (stereo unspecified)	TMEM16A inh 25 | TMEM16A reconf inactive | TMEM16A Ca cntr inactive | YFP-HEK293 quench inactive | ClC-1 inh inactive

Screens (PubChem)
